Reference: the supplement of paper PMC6555819

The sequences below were run on PPARg:RXRa 30nM:10nM, anti-RXR (NR concentration 30 nM, RXRa partner concentration 10 nM) (assay: PBM binding z-score (relative to random genomic background probes); higher = stronger binding; sequences stand for … in GC…GCGATTGACAGCGTAGAATGAAGG).
How it was run: (§1)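 Antibodies against each partner of ligand-free nuclear receptor dimers (one per run) detected binding on custom Agilent 4×180K protein-binding microarrays after 1 h incubation. The double-stranded probes had 34-nt variable regions carrying direct-repeat seeds, single-nucleotide variants, half-site ablations and random human genomic background sequences. Binding z-scores, from regression-normalized fluorescence, use the random background probes as reference.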
Work on CTAACTAGGTCAAGGACAGTGAATCTCCGCACGC yielded a PBM binding z-score of 4.93. In the case of AGAATGAGGTTATTAAAATCAGGGAATTGCGGTC, the PBM binding z-score was 0.509. ACAAGCAGGCCAAGGGTCACTCAAGATTAGTCCG was tested, and the PBM binding z-score was 6.24. GATACAGGGTCAAGGCCCGAGTACGCGTATTGAT gave a PBM binding z-score of 2.48. ACTATTAGTTGACTTAGTGCAACCGATACGACGC was tested, and the PBM binding z-score was 0.433. With CCGAGTAGGTTATGGGGCAGTCAGGCAACGGTGA the PBM binding z-score was 1.39. CCTACTGGGCCATTCAGAGGCCATTGATCATATG gave a PBM binding z-score of -0.265. ATCTCTGGGTAAGACTCAGTTCAGTGAAGAACGC gave a PBM binding z-score of 0.108. With TCGAGTTGGTCACGGAGGTCACACACGACGGGTA the PBM binding z-score was 1.82. Work on TTACCAAGGTGAACGTCGTTGATCCCTCTGTAGA yielded a PBM binding z-score of 0.514. Work on TCATATAGGTAAAGGTGAAAGTCGAACGATATGA yielded a PBM binding z-score of 4.42. Work on CTACTAAGGTGAACAAGGTCGTTGATTACTATTC yielded a PBM binding z-score of 0.156. Sequence ATCTCTAGGCAAAAGTTCAGTGAATCCCGAGGAT has a PBM binding z-score of 5.06. With CAAACTAGGTCAAGGTAAAAGTCGGTTTGTGCCA the PBM binding z-score was 4.93. For CAAACTAGGTCAGGGTCAAAGTCGGTTTGTGCCA, the PBM binding z-score was 5.39. In the case of ATATGTAGGTTACAACCGGGTCATTCAGGCTATG, the PBM binding z-score was 3.03. AGTCAATGTTCAGGACGAGGTAACGTAAAGCACG was tested, and the PBM binding z-score was 0.071. ATATGTAGGTTAAGGGTCATCCAGGTTGGTTCGC showed a PBM binding z-score of 11.2.

Each sequence was assayed on PPARg:RXRa 90nM:30nM, anti-RXR (NR concentration 90 nM, RXRa partner concentration 30 nM) in the same assay as above.
How it was run: as §1
For AGTCAAAGTTCATCTAGGTAACGTATGATATGCT, the PBM binding z-score was 5.74. With CAAACTAGGTGAAGAGGTCAAAGTCCGCTTCCCG the PBM binding z-score was 7.36. In the case of CCTATTTGGTCAAGGTCACACACGCTATAGGTAC, the PBM binding z-score was 2.5. In the case of AGAATGAGGTTGTACGTAGATCAGGGAAGAAAGT, the PBM binding z-score was 0.207. GTACCAAGGTGAATAGGTCGTTAATGAGTAGGCG showed a PBM binding z-score of 1.07. Sequence CCTAGCAGGCCAATCTGGGTCACACAAGGCTTGA has a PBM binding z-score of 2.1. AACTCTAGGTAAAAGTTCAGTGAATCCCGAGGAT showed a PBM binding z-score of 8.32. TTACCAAGGTGAAGGTCGTTGTTCCCTCTGTAGA gave a PBM binding z-score of 3.78. CCGACTGGTGCAGAAAGGTTACCATACCATCCGG showed a PBM binding z-score of 0.336. For TCTATTAGTTGATGGGCAACCGACGAGTCCGTTT, the PBM binding z-score was 2.29. Work on GCTTACGGGTCAAAGGTTATTGCATGAATAGAAT yielded a PBM binding z-score of 10.8. With TCTTGTAGATCAAAGGTTAAGAACGCCGAAGCCT the PBM binding z-score was 8.26. TCAGACAGGTGAAGGTAACTCATGTACGCAGTCG showed a PBM binding z-score of 2.81. For GCTATTAGTAGAAAGGGCAACCGAATGATTCTCG, the PBM binding z-score was 3.54. CCAGACAGGTGAAAGGTAAGTCAGTCTGGTACGC showed a PBM binding z-score of 4.82. ACTCGGAGGACAAAGGTCAGAGATACGCCAGTGA was tested, and the PBM binding z-score was 7.24. AGAATGAGGTTACCAAAGATCAGGGCAACGCTTG gave a PBM binding z-score of 2.34. Sequence CCGACTGGGGCAAAGGTTAGCATACTCAGTACGA has a PBM binding z-score of 9.54. ATCTCTAAGTAAAGATAGTTCAGTGAATGCAAAT showed a PBM binding z-score of 0.14. GCTATTAGTTGAAAGGGCTACCGAATGATTCTCG showed a PBM binding z-score of 1.21. Sequence TCTTGTCGATCAATAGAGGTTAAGAAAGTGCGCT has a PBM binding z-score of 1.98. Work on ATCTCTTGGTAAAAGTTCAGTGAATCCCGAGGAT yielded a PBM binding z-score of 3.88. For CTAACTAGGTCAAGGACAGTGAATCTCCGCACGC, the PBM binding z-score was 6.92. In the case of AGAATGAGGTTATTAAAATCAGGGAATTGCGGTC, the PBM binding z-score was 0.902. Work on ACAAGCAGGCCAAGGGTCACTCAAGATTAGTCCG yielded a PBM binding z-score of 7.51. GATACAGGGTCAAGGCCCGAGTACGCGTATTGAT was tested, and the PBM binding z-score was 4.12. ACTATTAGTTGACTTAGTGCAACCGATACGACGC was tested, and the PBM binding z-score was 0.153. CCGAGTAGGTTATGGGGCAGTCAGGCAACGGTGA was tested, and the PBM binding z-score was 3.3. CCTACTGGGCCATTCAGAGGCCATTGATCATATG showed a PBM binding z-score of 0.287. In the case of ATCTCTGGGTAAGACTCAGTTCAGTGAAGAACGC, the PBM binding z-score was 0.0741. Sequence TCGAGTTGGTCACGGAGGTCACACACGACGGGTA has a PBM binding z-score of 2.63. With TTACCAAGGTGAACGTCGTTGATCCCTCTGTAGA the PBM binding z-score was 1.07. Work on TCATATAGGTAAAGGTGAAAGTCGAACGATATGA yielded a PBM binding z-score of 4.75. Sequence CTACTAAGGTGAACAAGGTCGTTGATTACTATTC has a PBM binding z-score of 1.06. In the case of ATCTCTAGGCAAAAGTTCAGTGAATCCCGAGGAT, the PBM binding z-score was 6.01. With CAAACTAGGTCAAGGTAAAAGTCGGTTTGTGCCA the PBM binding z-score was 6.9. For CAAACTAGGTCAGGGTCAAAGTCGGTTTGTGCCA, the PBM binding z-score was 7.73. In the case of ATATGTAGGTTACAACCGGGTCATTCAGGCTATG, the PBM binding z-score was 4.61. Sequence AGTCAATGTTCAGGACGAGGTAACGTAAAGCACG has a PBM binding z-score of -0.0574. With ATATGTAGGTTAAGGGTCATCCAGGTTGGTTCGC the PBM binding z-score was 12.3.
